About 83,000 compounds went through this panel and 20% of them were active in at least one assay; those are over-represented in the sample as a whole.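 The test compound was applied at a single concentration to cells in 96-well plates for 48 hours, and percent growth was recorded.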 Values without a mark were called inactive. Activity calls are given as the source filed them. How the source made its calls: active means growth percent below 10; inactive means the rest.
Tests used:
Test in all cases: NCI-60 one-dose screen, 48 h (100 = growth as untreated, 0 = no growth, -100 = all killed)
Details in all cases: 10 µM
T-47D breast = test system: T-47D breast
BT-549 breast = test system: BT-549 breast
MDA-MB-435 melanoma = test system: MDA-MB-435 melanoma
SW-620 colon = test system: SW-620 colon
MCF7 breast = test system: MCF7 breast
HCT-116 colon = test system: HCT-116 colon
HCC-2998 colon = test system: HCC-2998 colon
KM12 colon = test system: KM12 colon

| Structure (SMILES) | growth (T-47D breast) | growth (BT-549 breast) | growth (MDA-MB-435 melanoma) | growth (SW-620 colon) | growth (MCF7 breast) | growth (HCT-116 colon) | growth (HCC-2998 colon) | growth (KM12 colon) |
| --- | --- | --- | --- | --- | --- | --- | --- | --- |
| OCC1OC(n2cnc3c(NCc4ccco4)ncnc32)C(O)C1O (stereo unspecified) | 8.92% (active) | -23% (active) | 17.2% | 18.8% | -13.1% (active) | 1.81% (active) | 23.7% | 62.8% |
| CCOC(=O)CN(c1sc(C)c(C)c1C(=O)OCC)S(=O)(=O)c1ccc(C)cc1 | 88.5% | 102% | 102% | 100% | 100% | 95.5% | 100% | 96% |
| COc1cc(C(=O)/C(C)=C/c2c[nH]c3ccccc23)cc(OC)c1OC | 53% | -9% (active) | 5.74% (active) | 29.9% | 15.4% | 2.11% (active) | 15.2% | 16.5% |
| COc1ccc(-c2nn(-c3cccc(Cl)c3)cc2-c2c(C#N)c(=O)n3[nH]c(-c4ccc(C)cc4)nc3c2C#N)cc1 | 55.6% | 43.4% | 10.8% | -21% (active) | 21.2% | 9.86% (active) | 52.2% | 55.1% |
| COc1cc(/C=C/c2cc(/C=C/c3ccc(O)c(OC)c3)[nH]c(=O)n2)ccc1O | 59.1% | 55% | 56.9% | 43.6% | 52.1% | 34.7% | 71% | 29.3% |
| CCCc1cn(CC(=O)Nc2nc3ccccc3s2)nn1 | 102% | 103% | 105% | 99.9% | 100% | 101% | 116% | 109% |
| Nc1nc(Cl)nc2c1ncn2C1O[C@H](CO)[C@@H](O)[C@@H]1F (stereo partly specified) | 49.3% | 20.4% | 41.5% | 49.7% | 30.7% | 25.3% | 57.3% | 51.4% |
| O=C1/C=C/[C@@H](O)[C@@H]2C[C@@H](O)C[C@H]2/C=C/CCC[C@@H](C(F)(F)F)O1 | 82.3% | 123% | 93.5% | 93.9% | 67.1% | 109% | 107% | 99.3% |
| CCN(CCCNc1cc2c(c(N)c1S(=O)(=O)O)C(=O)c1ccccc1C2=O)c1ccccc1 | 93.1% | 89.2% | 106% | 113% | 107% | 90% | 108% | 107% |
| CNC(=O)c1cc(Oc2ccc3c(c2)sc2nc(-c4ccc(N)cc4)cn23)ccn1 | 36.1% | 5.56% (active) | 13% | 34.8% | 20.2% | 6.01% (active) | 20.9% | 20.7% |
| COc1ccc(-c2cc(-c3ccc(OC)c(OC)c3)nc(SCCCC(=O)NO)n2)cc1 | 4.26% (active) | 8.08% (active) | 1.23% (active) | 2.56% (active) | -22% (active) | 0.272% (active) | -15.7% (active) | 15.7% |
| C#CCOc1c(OC)cc(C(=O)/C(C)=C/c2cccc(N=[N+]=[N-])c2)cc1OC | 44.3% | 11.4% | -19% (active) | 36.5% | 16.4% | 6.9% (active) | 21.4% | 26.6% |
| Cc1cc(CSc2ccccc2C(=O)N2CC=C(c3ccccc3)CC2)on1 | 75.5% | 101% | 98% | 97.6% | 94.9% | 93.1% | 93.3% | 97.2% |
| Nc1nc(-c2cccnc2)nc2c1sc(=S)n2-c1ccccc1 | 90.8% | 101% | 111% | 104% | 94.4% | 70.7% | 105% | 99% |
| CCc1cc(Cl)c(OC)c(C(=O)NCC2CCCN2CC)c1O (stereo unspecified) | 80.9% | 89.2% | 92.7% | 91.7% | 95.8% | 88.5% | 96.4% | 101% |
| COc1cc(C)ccc1Oc1nc(Nc2ccc(N3CCOCC3)cc2)ncc1NC(=O)Nc1cc(C(F)(F)F)cc(C(F)(F)F)c1 | 81.9% | 78.3% | 81.5% | 82.6% | 69.3% | 22.6% | 101% | 63.5% |

| Structure (SMILES) | growth (T-47D breast) | growth (BT-549 breast) | growth (MDA-MB-435 melanoma) | growth (SW-620 colon) | growth (MCF7 breast) | growth (HCT-116 colon) | growth (HCC-2998 colon) | growth (KM12 colon) |
| --- | --- | --- | --- | --- | --- | --- | --- | --- |
| CCOC(=O)CSc1nc(-c2cc(OC)ccc2OC)cc(-c2ccc(OC)cc2)c1C#N | 65.6% | 86% | 86.6% | 92.1% | 71.7% | 67.3% | 85.5% | 71.3% |
| COc1ccc2c(c1)C(=O)/C(=C/c1cccc(OCC(=O)c3ccc([N+](=O)[O-])cc3)c1)CO2 | 50.3% | -34.5% (active) | 24.4% | -89% (active) | -35.9% (active) | -74.2% (active) | – | -87.9% (active) |
| O=C(c1ccccc1)N(C(=O)c1ccccc1)N1CCCC1 | 99.9% | 105% | 116% | 100% | 105% | 106% | – | 107% |
| COc1ccc(C(=O)c2ccccc2CN2C(=O)c3ccccc3C2=O)cc1 | 90.6% | 112% | 108% | 99% | 102% | 101% | 105% | 107% |
| CCOC(=O)c1cc(C(=O)c2cc(OC)c(OC)c(OC)c2)n2nc(C)ccc12 | 93.6% | 47.5% | 3.24% (active) | 26.7% | 21.6% | 14.7% | 25.9% | 28% |
| Nc1ccc(-c2cccs2)cc1NC(=O)c1ccc(CCCC(=O)Nc2ccc(C3CC3N)cc2)cc1 (stereo unspecified) | 65.1% | 96.5% | 20.6% | 23.7% | 18.8% | 3.29% (active) | 99.7% | 69.3% |
| COc1ccc(-c2nnc(SCC(=O)Nc3ccc(C(=O)/C=C/c4ccccc4)cc3)n2-c2ccccc2)cc1OC | 72.9% | 92.8% | 86.1% | 66.4% | 36.4% | 17% | 110% | 91.7% |
| COc1ccc(/C(C#N)=C/c2cccc(OC)c2OC)cc1 | 80.7% | 78.1% | 9.46% (active) | 65.2% | 66% | 89.7% | 78.4% | 56.7% |
| CC(C)(C)OC(=O)N1CCc2c(sc3ncnc(N/N=C/c4cccc(Br)c4)c23)C1 | 20.2% | 79.4% | 34.3% | 41.1% | 5.3% (active) | 29.6% | 42.6% | 62.3% |
| CCOC(=O)/C(=C(\C)N)C1CC(=O)NC1=O (stereo unspecified) | 110% | 87.3% | 100% | 96.8% | 91% | 107% | 103% | 121% |
| Cc1ccc(S(=O)(=O)N/N=C2\CCCc3ccccc32)cc1 | 94% | 115% | 101% | 101% | 92.1% | 114% | 108% | 111% |
| c1cnc2[nH]cc(-c3nc(-c4ccsc4)cs3)c2c1 | 66.1% | 96.1% | 98.3% | 111% | 57.7% | 89.9% | 115% | 88.9% |
| Cc1noc(C)c1CSc1ccccc1C(=O)N1CCN(c2cccc(C(F)(F)F)c2)CC1 | 49.2% | 61% | 82.6% | 86.5% | 79.4% | 55.3% | 93.6% | 79.2% |
| O=[N+]([O-])c1cccc(/C=N/NC(=S)NC23CC4CC(CC(C4)C2)C3)c1 | 88.7% | 100% | 84.8% | 88.5% | 66.9% | 61.1% | 103% | 95.2% |
| COc1ccc(/C=C/c2nnc(/C=C/c3ccc(OC)c(OC)c3)o2)cc1OC | 19.5% | 25.5% | 10.4% | 18.1% | 22.8% | 4.83% (active) | 54.9% | 33.7% |

From PubChem BioAssay (NCI)
